Among all 190,000 compounds or so, about 810 (0.43%) were called active. The list comes from a sample in which actives are over-represented; it also holds similar structures and randomly drawn compounds. A number with no mark means an inactive call. No stated cut-off is given here; in the data, active means inhibition above about 50%; inactive means the rest.

This assay deals with Mannose-6-phosphate isomerase (Homo sapiens) (UniProt P34949). Kind of assay: MPI enzyme activity inhibition – biochemical, fluorescence intensity, coupled assay, primary screen (AID 1209).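 Further: plate controls were DMSO vehicle for no effect and wells lacking substrate for full effect.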 Conditions: purified PMI enzyme, at 20 µM, stronger effect = higher value.
Mannose-6-phosphate isomerase (Homo sapiens), sequence (P34949 whole entry, looked up): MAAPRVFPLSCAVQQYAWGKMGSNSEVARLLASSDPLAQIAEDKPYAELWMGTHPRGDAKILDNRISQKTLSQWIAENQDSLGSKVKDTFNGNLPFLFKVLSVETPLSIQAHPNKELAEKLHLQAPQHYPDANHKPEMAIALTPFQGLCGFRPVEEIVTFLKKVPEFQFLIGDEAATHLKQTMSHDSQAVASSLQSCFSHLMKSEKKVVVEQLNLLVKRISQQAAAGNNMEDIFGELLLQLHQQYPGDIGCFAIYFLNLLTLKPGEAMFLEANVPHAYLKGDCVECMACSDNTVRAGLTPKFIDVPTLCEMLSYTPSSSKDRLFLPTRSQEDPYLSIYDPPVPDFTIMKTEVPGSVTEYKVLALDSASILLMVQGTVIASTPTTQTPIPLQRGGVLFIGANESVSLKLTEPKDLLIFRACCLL
With `C[N+]1(CC#CC(O)(c2ccccc2)c2ccccc2)CCCC1`, the inhibition was 21.6%.
On to `COc1ccc(N/C=C2/CCCCC2=O)cc1`, for which the inhibition was 18.1%.
The figure for `O=C(CCN1CCN(c2ccccc2F)CC1)Nc1ccccc1F` is -9.9%; for `O=C(NC1CCSC1=O)C1CCCCC1` (stereo not given) it is -2.2%; for `COc1ccc(C(=O)Nc2ccc(Cl)c(S(=O)(=O)Nc3ccccc3OC)c2)cc1` it is 16.8%.
The figure for `COc1cc(C(=S)N2CCCC2)cc(Cl)c1O` is 4.8%; for `O=C(CCNC(=O)c1ccco1)Nc1ccc(Cl)cc1` it is 4.4%; for `CCOC(=O)C[n+]1c(C)sc2ccc(OC)cc21` it is 3.3%.
The figure for `COc1ccc2sc(/C=C/c3ccccc3O)[n+](C)c2c1` is 4.3%.
With `CCOC(=O)C1CCN(C(=O)CC(C)c2ccccc2)CC1` (stereo not given), the inhibition is -0.6%.
The figure for `O=C(N/N=C\c1ccc(-c2ccccc2[N+](=O)[O-])o1)C1COc2ccccc2O1` (stereo not given) is 33.9%.
The figure for `CC(=O)Nc1ccc(S(=O)(=O)Nc2ccc(F)c([N+](=O)[O-])c2)cc1` is -2.3%; for `FC(F)(F)c1cccc(OCCOCCn2cncn2)c1` it is 3.9%; for `CCOC(=O)C1=C(C)NC(SC(C)=O)=NC1c1ccc(OC(C)=O)c(OC)c1` (stereo not given) it is 17.5%.
As to `CCC(=O)Nc1ccc(OCc2nc3ccccc3s2)cc1`, the inhibition is 25%.
The figure for `Cc1sc(NC(=O)CCl)c(C(=O)c2ccccc2)c1C` is 23.2%.
The figure for `CCOC(=O)c1ccccc1N/C=C1\CCCCC1=O` is -4.9%; for `COC(=O)C1CCN(C2CC(=O)N(c3cc(C)cc(C)c3)C2=O)CC1` (stereo not given) it is -1.3%; for `CCN(CC)CCOC(=O)c1c(C)oc2ccc(OC)cc12` it is -3.8%.
The figure for `C/C(=N\NC(=O)c1ccccc1)c1ccc(C)c([N+](=O)[O-])c1` is 12.4%; for `O=C(O)c1cccc(C(=O)O)n1` it is 58% (active).
With `CCN(C(=S)Nc1cccnc1)c1ccccc1`, the inhibition was 4%.
Regarding `CCN(CC)C(=S)SCC(=O)c1ccccc1`, the inhibition was 5.8%.
The figure for `COc1ccc(-c2oc3c(CC=C(C)C)c(O[C@@H]4O[C@H](CO)[C@@H](O)[C@H](O)[C@H]4O)cc(O)c3c(=O)c2O[C@@H]2O[C@@H](C)[C@H](O)[C@@H](O)[C@H]2O)cc1` is 5.6%; for `CCCCOc1ccc(CSc2nnc(C)n2N)cc1[N+](=O)[O-]` it is -8.7%; for `CNC(=O)CN1C(=O)c2cccc3cccc1c23` it is -1.5%.
The figure for `CCn1c(SCc2nc3ccccc3[nH]2)nnc1-c1ccc(OC)cc1` is 6.6%; for `CCC1C(=O)N(C)CCc2ccccc21` (stereo not given) it is -5.7%.
`Cc1c(Br)c([N+](=O)[O-])nn1CC(=O)Nc1ccccn1`: the inhibition was 7.8%.
The figure for `COc1ccccc1-n1c(SCc2cc(=O)oc3cc(O)ccc23)nc2ccccc2c1=O` is 8.3%; for `O=C(CSc1ncnc2c1oc1ccccc12)OCc1ccccc1` it is 22.9%; for `Cc1ccc(S(=O)(=O)/N=C2/C=C(C3C(=O)CC(C)(C)CC3=O)C(=O)c3ccccc32)cc1` it is 9.6%.
As to `O=S1(=O)Nc2c(ccc3cccnc23)-c2ccccc21`, the inhibition was 62% (active).
Regarding `Cc1nc2sc(C(c3cccs3)N3CCN(c4ccccc4)CC3)c(O)n2n1` (stereo not given), the inhibition was 4.2%.
Take `CN(C(=S)Nc1cccnc1)c1ccc(O)cc1`: the inhibition is 59.2% (active).
The figure for `FC(F)(F)c1cc(-c2ccc(Cl)cc2)nc2ncnn12` is -7.2%; for `COc1ccc(Nc2cc(C)nc3ccccc23)cc1` it is 16%; for `O=C(CSc1nc2ccccc2s1)CSc1nc2ccccc2s1` it is 7.7%.
The figure for `O=C1CSc2ccc(C(=O)Nc3cccc(S(=O)(=O)Nc4ccc(Br)cc4)c3)cc2N1` is 62.8% (active); for `CC1CCN(Cc2c(O)ccc3c(=O)c(-c4nc5ccccc5s4)c(N)oc23)CC1` it is 11.2%.
`O=C(O)CCC(=O)N1CCN(c2ccc(C(=O)c3ccc(F)cc3)cc2)CC1`: the inhibition is 2.5%.
The figure for `O=C(O)CNC(=O)CC1S/C(=N/N=C2\CSC(=O)N2)NC1=O` (stereo not given) is 59.9% (active).
The figure for `COc1cc(CNC(C)(C)CO)cc(Br)c1OCc1ccc(Cl)cc1` is 5.6%.
Take `Cc1c(Nc2cc(N3CCOCC3)c3nonc3c2[N+](=O)[O-])c(=O)n(-c2ccccc2)n1C`: the inhibition was 19.4%.
In the case of `Cc1nnc(NC(=O)c2c(-c3ccccc3)noc2C)s1`, the inhibition was 0.7%.
The figure for `COC(=O)C1=C(C(=O)OC)SC(=C2C(=S)C(C)(C)N(C(=O)CC(C)C)c3ccccc32)S1` is 38.8%.
The figure for `Cc1cc(O)c2c(c1)C(O)(C1OC(CO)C(O)C(O)C1O)c1cccc(O)c1C2=O` (stereo not given) is 2%; for `CCc1c(C)nc2ncnn2c1NC1CCCc2ccccc21` (stereo not given) it is 15%.
Consider `COc1ccc(OC)c2c(C)cc(NCCN3CCOCC3)nc12`, for which the inhibition was 11.7%.
On to `CCOc1cc(C(C#N)N2CCOCC2)ccc1OC` (stereo not given), for which the inhibition was 12%.
The figure for `CCOC(=O)Cc1csc(NC(=O)Nc2cccc(Cl)c2)n1` is -0.4%; for `C=CCNc1nc2c(c(=O)[nH]c(=O)n2C)n1CCCCC` it is 2.9%.
The figure for `CCOC(=O)c1sc(=S)n(-c2cccc(OC)c2)c1N` is 63.2% (active); for `CC(=O)N(NC(=O)c1ccc(C)cc1)C1CC(=O)N(c2ccccc2Cl)C1=O` (stereo not given) it is -5.8%; for `Cc1ccccc1N=Cc1cc2c(cc1[N+](=O)[O-])OCO2` it is 22.6%.
For `CCn1c(SCC(=O)N2CCN(c3ccc(F)cc3)CC2)nnc1-c1ccncc1`, the inhibition was 8.1%.
The figure for `CCCCNC(=O)c1sc(=S)n2c1[nH]c(=O)c1ccccc12` is 16.1%; for `CCOC(=O)c1ccc(N2C(=O)CC(N(C)CCc3ccc(OC)c(OC)c3)C2=O)cc1` (stereo not given) it is 16.4%; for `CCOc1c(O)ccc(/C=C2\SC(=S)NC2=O)c1[N+](=O)[O-]` it is 55.7% (active).
As to `Cc1cccc(NC(=O)N(C)Cc2cccs2)c1`, the inhibition was 0.5%.
The figure for `O=C(c1ccc(Cl)cc1)c1ccc(CN2C(=O)c3ccccc3C2=O)o1` is 6.4%; for `COc1ccc(N2C(=S)NC(C)(C)CC2(C)c2ccc(OC(C)=O)cc2OC(C)=O)cc1` (stereo not given) it is -2.5%; for `CN(C)CCCNS(=O)(=O)c1ccc(Cl)s1` it is 0%.
In the case of `CCN(CC)c1ccc(/C=C2\NC(=O)NC2=O)cc1`, the inhibition is 9.7%.
The figure for `CC(NC(=O)Nc1ccc2c(c1)OCO2)C1CCCO1` (stereo not given) is 0.5%.
The figure for `Cc1ccc2[nH]c(=O)c(C(c3nnnn3C3CCCC3)N3CCCc4ccccc43)cc2c1` (stereo not given) is 57.3% (active); for `CC(=O)N1c2ccccc2C2(O)N=C(C)SC12` (stereo not given) it is 60.3% (active).
The figure for `O=C(CN1C(=O)c2ccccc2C1=O)Nc1cccc(S(=O)(=O)Nc2ccccc2Cl)c1` is 12.3%; for `CC1=C(C(=O)Nc2ccccc2)C(c2cccc([N+](=O)[O-])c2)Nc2nc3ccccc3n21` (stereo not given) it is 6.9%.
In the case of `COc1cc(NC(=S)Nc2cccnc2)cc(OC)c1`, the inhibition is 55.4% (active).
Turning to `COc1cc(-c2nnc(SCc3cc(=O)oc4cc(O)c(O)cc34)o2)cc(OC)c1OC`, the inhibition was 60.1% (active).
Take `Cc1ccc(S(=O)(=O)NCC(=O)N2CCCC2)cc1`: the inhibition is -10.6%.
The figure for `c1ccc(Cc2nnc3sc(-c4cccs4)nn23)cc1` is 8.2%; for `Cc1c(Nc2cc(N3CCCCCC3)c3nonc3c2[N+](=O)[O-])c(=O)n(-c2ccccc2)n1C` it is 55% (active); for `O=[N+]([O-])c1ccc(Cc2ccncc2)cc1` it is 1.8%.
In the case of `CC1CCCN(C(=S)SCC(=O)O)C1` (stereo not given), the inhibition is 0.8%.
The figure for `Cc1ccc(NC(=O)CSc2nnc(C)c(=O)n2N)cc1` is -5.9%; for `Cc1nc2cc(NC(=O)N3CCCCC3)ccc2n1C` it is 16.1%.
Take `O=c1[nH]c2c(c3c1CCCC3)CCCC2`: the inhibition is 16.2%.
For the molecule `COC(=O)C(C)(C)ONC(=O)Nc1ccc(Br)cc1`, the inhibition is 17.3%.
Consider `CCOc1ccccc1-n1c(SCC(=O)NC2CCCC2)nnc1-c1ccoc1C`, for which the inhibition was 17.9%.
As to `CCOC(=O)c1c2ccc(OCC(=O)N/N=C/c3ccc(Cl)cc3)cc2n2ccccc12`, the inhibition is 33.2%.
Turning to `COc1cccc(C(=O)OCC(=O)NCCc2ccccc2)c1OC`, the inhibition was -5.9%.
`O=C(CCc1ccccc1)Nc1cc(NC(=O)CCc2ccccc2)cc(C(=O)O)c1`: the inhibition was 63.6% (active).
With `COc1ccc(Nc2nc(N)nc(CSC(=S)N3CCOCC3)n2)cc1`, the inhibition was -8.7%.
In the case of `Cc1c(C(=O)N2CCCCC2)sc(N)c1C#N`, the inhibition is 8.9%.
The figure for `C/C(=N\N=C(N)N)c1cccc(Cl)c1` is 11.7%; for `Cc1nc2ccc(NC(=O)c3ccc(S(=O)(=O)N4CCOCC4)cc3)cc2s1` it is 1.9%.
As to `Cc1nn(C)c(C(=O)N/N=C/c2ccc(C(F)(F)F)cc2)c1[N+](=O)[O-]`, the inhibition was 1.6%.
The figure for `O=C(O)c1ccc2c(c1)C(=O)N(c1cccc(-c3nc4ccccc4s3)c1)C2=O` is 102% (active); for `CCn1c(CNC(=O)Cc2ccc(OC)cc2)nnc1SCCOc1ccccc1` it is -11.5%; for `CCN1CCc2c(C#N)c(N3CCCCC3)nc(NCc3ccccc3)c2C1` it is 30.4%.
The figure for `O=C1OC(Nc2cc(Br)cc3cccnc23)c2ccccc21` (stereo not given) is 14.2%; for `COc1cccc(/C=N/NC(=O)Cn2ccnc2C)c1` it is 14.6%; for `O=C(NCc1ccncc1)c1ccc(N2CCCC2)c([N+](=O)[O-])c1` it is 72.1% (active).

Broadly, the inhibition is the change of the read-out against control, counted positive when it falls.

For the origin of these results see PubChem BioAssay AID1209 (Sanford-Burnham Center for Chemical Genomics, 2008).
